# Results taken from PubChem BioAssay AID493169 (National Center for Advancing Translational Sciences (NCATS), 2011).
# Inconclusive results are not listed. Unmarked numbers belong to inactive results. Activity calls are given as the source filed them. Calls come from the whole dose curve; as a rule, active = well fitted inhibition curve with a large enough effect; inconclusive = small, poorly fitted or top-dose-only effect; inactive = flat fitted curve, though single readings scatter.
# Assay: CHOP2 Reporter Counterscreen Assay for Inhibitors of Ubiquitin-specific Protease USP2a;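 note: activated enterokinase alone at 50 pM in a cell-free format rather than USP2a or CHOP2; nearly all actives have a fitted effect of over 55% in size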
# Conditions: purified enterokinase, fluorogenic substrate, 485/531 nm; series mostly up to 38.3 µM; activity change, negative = inhibition: at the top concentration
# From the text: NIH Molecular Libraries Probe Centers Network [MLPCN] NIH Chemical Genomics Center [NCGC] MLPCN Grant: XO1-MH079852-01 PI Name: Nicholson, Ben. Progenra Inc, Malvern, PA NCGC Assay Overview: Homeostasis of cellular proteins is maintained through a combination of synthesis and degradation. The pathway that accounts for the majority of protein degradation is the ubiquitin-proteasomal pathway. Ubiquitin (Ub) is highly conserved in all cells and the generation of a multi-Ub chain typically targets proteins for degradation by the proteasome. However, ubiquitination is highly reversible and dynamic. Deubiquitination, the reverse process, is catalyzed through the action of enzymes referred to as isopeptidases or deubiquitinating enzymes (DUBs). This group of enzymes is collectively responsible for maintaining adequate pools of free ubiquitin and regulating the ubiquitination status of cellular proteins. The class of DUBs referred to as the ubiquitin-specific proteases (USP) family functions endoproteolytically to cleave Ub chains from a wide range of protein substrates. USP2a deubiquitinates fatty acid synthase (FASN) which has recently been identified as an emerging oncology target. To identify inhibitors of USP2a a cell-free assay was employed. This assay is a counterscreen against the reporter enzyme used to measure USP2a activity in the primary qHTS assay. The reporter enzyme is a protease (enterokinase, EK; EC 3.4.21.9), which is activated when a Ub sequence is cleaved by USP2a. The counterscreen assay is performed in the same buffer and conditions as the primary USP2a coupled assay but uses fully activated EK alone. The assay gives a fluorescent read-out at excitation/emission wavelengths of 485/531. The assay was provided by Progenra, Inc. and has been licensed for sale by LifeSensors, Inc.
# NCGC Assay Protocol: The assay buffer, prepared fresh at the day of the assay, contains 20mM Tris-HCl pH 8.0, 2mM CaCl2, 2mM beta-Mercaptoethanol, 0.05% CHAPS. 3uL of 100 pM EK (50 pM final) was dispensed into a medium-binding black solid Kalypsys 1,536 well plate using the Kalypsys dispenser. The assay plate was then pinned with 23nL compounds in DMSO with the Kalypsys pintool in columns 5-48 (0.3% final DMSO concentration). The negative control was buffer/DMSO only in column 3. The assay plate is incubated at RT for 30min. Subsequently, 3uL of reporter substrate (25nM final) were dispensed into the plate using the Kalypsys dispenser. Plates were read after 10 min at RT on a ViewLux (Perkin Elmer) plate reader using the following wavelengths: Ex 485nm /Em 531nm. Data were normalized to the AC100 inhibition (buffer alone). Concentration-response curves were fitted to the normalized data and the concentration-response curves were then classified based on curve quality (r2), response magnitude and degree of measured activity. The time zero reading was used to flag fluorescence artifacts.
# % is set by controls: 0 for no effect and ±100 for the full control effect; potency is the fitted concentration of half-maximal effect.
Compound,Potency,"activity change, negative = inhibition"
O=C(O)c1cccc2c1NC(C(=O)O)C1CC(Sc3ccccc3[N+](=O)[O-])C(Cl)C21 (centres undefined),10 µM (active),–
O=C(COc1ccc(S(=O)(=O)N2CCOCC2)cc1)N1CCN(Cc2ccc3c(c2)OCO3)CC1,–,-1.96%
O=c1[nH]c(=O)n(Cc2ccc(F)cc2)c(O)c1C=NCCCn1ccnc1,–,0.404%
O=C1NC(=S)N(c2ccccc2)C(=O)/C1=C/c1ccco1,3.55 µM (active),–
FC(F)(F)c1ccc2c(c1)N(CCCN1CCN(CCCl)CC1)c1ccccc1S2,–,-12.5%
Clc1ccc(C(c2ccc(Cl)cc2)n2cc[n+](CC(OCc3ccc(Cl)cc3Cl)c3ccc(Cl)cc3Cl)c2)cc1 (centres undefined),3.16 µM (active),–
Cc1nn(Cc2ccc(Cl)cc2Cl)c(Cl)c1C(=O)Nc1ccc(OC(F)F)cc1,–,-1.08%
OC(c1ccncc1)(c1ccc(F)cc1)c1ccc(F)cc1,–,-2.73%
CCCC1=C(C(=O)OCC)C2(C(=O)Nc3ccc(C)cc32)C(C#N)=C(N)O1 (centres undefined),–,7.12%
O=c1[nH]c(=S)n(Cc2ccco2)c(O)c1C=NCc1cccs1,8.91 µM (active),–
NC(N)=N/N=C/c1ccc(N(c2ccccc2)c2ccccc2)cc1,8.91 µM (active),–
COc1ccc(S(=O)(=O)Cc2ccc(C(=O)N3CCC4(CC3)OCCO4)o2)cc1,–,5.17%
O=C1CC(=O)N(Cc2ccccc2)C(=O)N1CCCCCCN1C(=O)CC(=O)N(Cc2ccccc2)C1=O,–,-11%
O=C1NC(=O)N(Cc2ccco2)C(=O)/C1=C/C=C/c1ccco1,8.91 µM (active),–
CC(=Nc1ccc2c(c1)CCC2)c1c(O)n(C)c(=O)n(C)c1=O,–,-0.941%
CC(C)N1C(=O)/C(=C/C=C/c2ccco2)C(=O)N(Cc2ccco2)C1=O,7.94 µM (active),–
O=C1NC(=O)[C@]2(Cc3ccccc3N3CCN(c4ccccc4)CC32)C(=O)N1Cc1ccccc1 (some centres undefined),10 µM (active),–
COc1ccc(NC(=O)c2c(C)nn(Cc3ccccc3Cl)c2Cl)cc1Cl,–,4.72%
Nc1ccc(S(=O)(=O)N2CCCCC2c2cccnc2)cc1 (centres undefined),–,2.79%
